HPGD inh: blocks human HPGD enzyme activity. P15428. purified HPGD, NADH fluorescence kinetic, PGE2 substrate. Potency, µM, actives largely listed as inhibitors. 4.3% of 150,000 active. AID 894; active = well fitted inhibition curve with a large enough effect, not every such curve was filed as active; inconclusive = small, poorly fitted or top-dose-only effect, or another doubt; inactive = no such curve, though single readings can be large or run the other way
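20 nM HPGD preincubated 15 min at room temperature with compound in 50 mM Tris-HCl pH 8, 0.01% Tween 20. Started with 1 mM NAD+ and 30 uM prostaglandin E2; NADH fluorescence (360/450 nm) read 5 times over 30-s intervals, last minus first.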
ALDH1A1 block: blocks purified human ALDH1A1 activity; P00352; Purified ALDH1A1, NADH fluorescence, propionaldehyde substrate; Potency, µM (top dose mostly 75.3 µM), actives largely listed as inhibitors; 7.3% of 220,000 active; AID 1030; active = well fitted inhibition curve with a large enough effect, not every such curve was filed as active; inconclusive = small, poorly fitted or top-dose-only effect, or another doubt; inactive = no such curve, though single readings can be large or run the other way
NPSR antag: blocks cAMP signaling of the human neuropeptide S receptor; Q6W5P4; CHO-NPSR cells, cAMP TR-FRET, antagonist mode; Potency, µM (highest dose often 38.3 µM), hits mostly inhibitors; 1% of 220,000 active; also: nearly all actives have a fitted effect of over 50% in size
Target sequence (Q6W5P4 whole entry, looked up): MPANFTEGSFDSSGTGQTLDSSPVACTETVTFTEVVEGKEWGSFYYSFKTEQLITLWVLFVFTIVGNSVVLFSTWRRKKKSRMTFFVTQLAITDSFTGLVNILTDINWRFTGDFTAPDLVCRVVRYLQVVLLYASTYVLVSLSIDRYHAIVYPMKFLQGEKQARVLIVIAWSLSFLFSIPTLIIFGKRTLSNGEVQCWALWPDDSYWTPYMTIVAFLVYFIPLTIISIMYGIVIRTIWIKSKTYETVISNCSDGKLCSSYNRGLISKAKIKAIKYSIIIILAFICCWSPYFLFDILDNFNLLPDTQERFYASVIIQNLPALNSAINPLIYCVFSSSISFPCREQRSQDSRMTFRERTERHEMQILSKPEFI
IMPase inh: IMPase inhibition in cells. AID 901. CHO-M1 cells, IP1 accumulation, HTRF TR-FRET ratio. P97697. 120,000 tested, under 10 active. inhibition (IP1 accumulation), % at 46.1 µM; active = well fitted curve in the direction sought with a large enough effect in the signal ratio, not every such curve was filed as active; inconclusive = small, poorly fitted or top-dose-only effect, or a change in a side signal; inactive = no such curve, though single readings can be large or run the other way; the % refers to the signal ratio;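 also: cells stimulated with carbachol in lithium chloride buffer; higher means more IMPase inhibition seen as more IP1 and lower FRET ratio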
Target sequence (P97697 whole entry, looked up): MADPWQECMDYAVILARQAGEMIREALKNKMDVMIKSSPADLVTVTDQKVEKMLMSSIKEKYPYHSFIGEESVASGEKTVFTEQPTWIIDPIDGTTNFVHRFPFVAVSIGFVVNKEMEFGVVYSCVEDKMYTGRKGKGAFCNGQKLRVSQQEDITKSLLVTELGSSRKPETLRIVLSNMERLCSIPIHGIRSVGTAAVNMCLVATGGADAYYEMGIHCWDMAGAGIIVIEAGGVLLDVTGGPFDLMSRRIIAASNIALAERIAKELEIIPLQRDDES
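CHO-M1, 2000 cells/well, cultured 16–30 h; cpd up to 46 uM; carbachol (50 uM solution, stimulation buffer w/ 50 mM LiCl, pH 7.4), 30 min 37C; IP-One TR-FRET, 10 min RT; Ex 320/Em 665, 620; Hill-fit AC50.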
PNC inhibitor: inhibitors of perinucleolar compartment assembly. PC3M PTB-GFP, PNC prevalence imaging, 16 h; active compounds read low. 3.1% of 140,000 active. activity change (PNC), negative = inhibition, % at 10 µM;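 active = readout at or below -70, meaning at least 70% loss of cells showing the perinucleolar compartment, a nuclear body marking cancer cells; inconclusive = readout between -30 and a set limit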
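Compounds are pinned in duplicate onto adhered PC3M cells stably expressing GFP-tagged PTB and incubated 16 h at 37 C. Cells are then fixed, nuclei stained with Hoechst, and PNC-positive cells counted.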
IMPase Li inh: IMPase inhibition in cells with lithium potentiation. CHO-M1 cells, IP1 TR-FRET (IP-One), carbachol + lithium. Potency, µM (top dose mostly 59.4 µM), hits mostly inhibitors. AID 1457. 0.35% of 210,000 active;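 also: IP1 builds up when IMPase is blocked and the TR-FRET signal falls; nearly all actives have a fitted effect of over 50% in size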
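Steps: plate 2000 CHO-M1 cells per well and culture 16–30 h; add compound and lithium; incubate 30 min, 37C; add d2-IP1 tracer and Eu cryptate anti-IP1 antibody in lysis buffer; read after 10 min at room temperature.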
A number is an active result; ! = a repeat was not active; [ ] = another dose, or the depositor's remark. Rows were chosen to be rich in hits. Some 11% of all compounds tested hit in one or more screens of this group. Unless noted, calls follow the shape of the dose curve; as a rule, active = well fitted curve in the direction sought with a large enough effect; inconclusive = small, poorly fitted or top-dose-only effect, or another doubt; inactive = no such curve, though single readings can be large; an effect the other way counts as inactive or inconclusive.

What do the screens show for `Cc1ccc(N2C(=O)NC(=O)/C(=C\c3ccoc3)C2=O)cc1`?
ALDH1A1 block: inconclusive; NPSR antag: inactive; IMPase Li inh: inactive

What do the screens show for `CC(C)OP(=O)(OC(C)C)C(NCc1ccccc1)c1ccccc1` (stereo unspecified)?
ALDH1A1 block: inactive; NPSR antag: inactive; IMPase Li inh: inactive

How did COc1ccccc1N1C(=O)NC(=O)/C(=C/c2ccc3c(c2)Cc2ccccc2-3)C1=O do in these assays?
HPGD inh: inconclusive; ALDH1A1 block: inconclusive; NPSR antag: inactive; PNC inhibitor: inactive; IMPase Li inh: inactive

What do the screens show for `Cc1cc(C=C2C(=O)NC(=S)NC2=O)c(C)n1C1CCCC1`?
ALDH1A1 block: 7.1µM; NPSR antag: inactive; IMPase Li inh: inactive

Results for C=CCN1C[C@H](C)N([C@H](c2ccc(C(=O)N(CC)CC)cc2)c2cccc(OC)c2)C[C@H]1C ?
HPGD inh: inactive; ALDH1A1 block: inactive; IMPase inh: inactive; IMPase Li inh: inactive

How did Cc1cc(N2CCCCC2)ccc1C=C1C(=O)N(C)C(=S)N(C)C1=O do in these assays?
HPGD inh: 14µM; ALDH1A1 block: 32µM; NPSR antag: inactive; PNC inhibitor: inactive; IMPase Li inh: inactive

How did O=[N+]([O-])CCO do in these assays?
HPGD inh: inactive; ALDH1A1 block: 18µM; IMPase Li inh: inactive

How did c1ccc2c(c1)ccc1cc3c(ccc4ccccc43)cc12 do in these assays?
HPGD inh: inactive; ALDH1A1 block: inconclusive; IMPase Li inh: inconclusive

What do the screens show for `COc1ccc(N=Cc2c(O)n(-c3ccc(C)cc3)c(=O)[nH]c2=O)cc1`?
ALDH1A1 block: inconclusive; NPSR antag: inactive; IMPase Li inh: inactive

What do the screens show for `COc1cc(/C=N/NC(=O)CN2CCCCC2)ccc1OCc1ccccc1`?
HPGD inh: inactive; ALDH1A1 block: 22µM; NPSR antag: inactive; PNC inhibitor: inactive; IMPase Li inh: inactive

Results for COc1ccc(C=O)cc1O ?
HPGD inh: inactive; ALDH1A1 block: inconclusive; NPSR antag: inactive; PNC inhibitor: inactive; IMPase Li inh: inactive

What do the screens show for `O=C(O)CP(=O)(O)c1ccc(Cl)cc1`?
HPGD inh: inactive; ALDH1A1 block: inactive; NPSR antag: inactive; IMPase inh: inactive; PNC inhibitor: inactive; IMPase Li inh: inactive

What do the screens show for `CNC(=O)O/N=C(/C)SC`?
HPGD inh: inactive; ALDH1A1 block: inactive; IMPase Li inh: inactive

What do the screens show for `C/C=C1\C[C@H](C)[C@@](O)(CO)C(=O)OCC2=CCN3CC[C@@H](OC1=O)[C@@H]23`?
HPGD inh: inactive; ALDH1A1 block: inactive; IMPase inh: inactive; IMPase Li inh: inactive

Results for CCn1nc(-c2ccccc2)nc2c(=O)n(C)c(=O)nc1-2 ?
HPGD inh: inactive; ALDH1A1 block: inconclusive; NPSR antag: 4µM; IMPase inh: inactive; PNC inhibitor: -100; IMPase Li inh: inactive

How did FC(F)(F)c1nc2ccc(SSc3ccc4nc(C(F)(F)F)[nH]c4c3)cc2[nH]1 do in these assays?
HPGD inh: 4µM; ALDH1A1 block: 2.2µM; IMPase Li inh: inactive

Results for CC1(C)C2CC=C(CN3CCC(O)CC3)C1C2 (stereo unspecified) ?
HPGD inh: inactive; ALDH1A1 block: inactive; NPSR antag: inactive; IMPase inh: inactive; PNC inhibitor: inconclusive; IMPase Li inh: inactive

Results for [Cd+2].[Cl-].[Cl-] ?
HPGD inh: 8.9µM; ALDH1A1 block: 4µM; IMPase Li inh: inactive

How did C=C(C)[C@H]1CN[C@H](C(=O)O)[C@H]1CC(=O)O do in these assays?
HPGD inh: 16µM!; ALDH1A1 block: 20µM!; NPSR antag: inactive; IMPase Li inh: inactive

Results for COc1ccc(CCN(C)Cc2ccc(F)cc2F)cc1OC ?
HPGD inh: inactive; ALDH1A1 block: inconclusive; NPSR antag: inactive; IMPase inh: inactive; PNC inhibitor: inconclusive; IMPase Li inh: inactive

How did Cc1cccc(C)c1NC1=NCCCCS1 do in these assays?
HPGD inh: inactive; ALDH1A1 block: inactive; NPSR antag: inactive; IMPase inh: inactive; PNC inhibitor: inconclusive; IMPase Li inh: inactive

What do the screens show for `C=CCN`?
HPGD inh: inactive; ALDH1A1 block: inactive; IMPase Li inh: inactive

Results for C=CCn1c(O)c(/C=C2\C=Nc3ccccc32)c(=O)[nH]c1=O ?
ALDH1A1 block: inconclusive; NPSR antag: inactive

Results for CCCCCCCCCCCCC/C=C/[C@@H](O)[C@@H](N)COP(=O)(O)O ?
HPGD inh: inactive; ALDH1A1 block: inactive; IMPase Li inh: inactive

How did CCCCN1CCC(O)(c2ccccc2)C(C(=O)c2ccccc2)C1 (stereo unspecified) do in these assays?
HPGD inh: inactive; ALDH1A1 block: 0.11µM; NPSR antag: inactive; IMPase inh: inconclusive; PNC inhibitor: inactive; IMPase Li inh: inactive

Results for COCCn1c(SCc2ccccc2Cl)nc2c1c(=O)[nH]c(=O)n2C ?
HPGD inh: inconclusive; ALDH1A1 block: 14.1µM; NPSR antag: inactive; IMPase inh: inactive; PNC inhibitor: inactive; IMPase Li inh: inactive

Results for COc1ccc(/C=C2\C(=O)NC(=S)N(C)C2=O)cc1C ?
ALDH1A1 block: 7.9µM; NPSR antag: inactive; IMPase Li inh: inactive

What do the screens show for `BrCCBr`?
HPGD inh: inactive; ALDH1A1 block: inactive; IMPase Li inh: inactive

What do the screens show for `O=C1NC(=O)N(Cc2ccc(F)cc2)C(=O)/C1=C\c1ccoc1`?
ALDH1A1 block: inactive; NPSR antag: inactive

How did O=C1/C(=C/c2cc3c(cc2Cl)OCO3)N2CCC1CC2 do in these assays?
HPGD inh: 22.4µM; ALDH1A1 block: 12.6µM; NPSR antag: inactive; PNC inhibitor: inactive; IMPase Li inh: inactive

How did CCN(CC)CCOC(=O)C(O)(c1ccccc1)c1ccccc1 do in these assays?
HPGD inh: inactive; ALDH1A1 block: inactive; NPSR antag: inactive; PNC inhibitor: inconclusive; IMPase Li inh: inactive

Source: PubChem BioAssay
